Reference: ChEMBL document CHEMBL4513216, “Probing the Open Global Health Chemical Diversity Library for Multistage-Active Starting Points for Next-Generation Antimalarials” (ACS Infect Dis, 2020)
Screen size: about 69,000 compounds; about 8,600 (12%) showed an effect of 50% or more. Many of the other results were omitted from the sample, so strong results are more common in it than they were.

system: Plasmodium berghei; assay: Screen against P. berghei liver stage (PbLuc), transformed with Luciferase, at 10uM; format: functional, HepG2; conditions: tested at 10 uM

| Structure (SMILES) | INHIBITION |
| --- | --- |
| CCNC(=O)CN(CC)C(=O)c1csc(Cc2ccccc2F)n1 | 32% |
| O=C(Cc1ccccc1F)N1CCN(C(=O)c2ccoc2)CC1 | 16.6% |
| O=C(Cc1ccccc1F)N1CCCCC1c1ccn2ccnc2n1 (stereo not drawn) | 51.5% |
| Cc1noc(C)c1CN(C)Cc1csc(-c2ccccc2F)n1 | 62.8% |
| Cc1ccc2c(n1)N(CC1CC1)CCN(C(=O)NC1CC1)C2 | 30.3% |
| CC(C)[C@H](CO)Nc1nccc(-c2c[nH]nc2-c2ccncc2)n1 | -31.5% |
| N#Cc1ccc(NCC(=O)Nc2ncn(Cc3cccnc3)n2)cc1 | 72.3% |
| CN1C[C@@H](O)[C@]2(CCN(C(=O)OCc3ccccc3)C2)S1(=O)=O | 1.8% |
| CC(C)N1[C@H](CN2CCCC2)C[C@@H]2CN(Cc3ccoc3)CC[C@@H]21 | -75.9% |
| O=C(Nc1ccccc1)c1nn(C2CCS(=O)(=O)C2)c2c1CCCC2 (stereo not drawn) | 66.3% |
| COc1ccc(C[C@H]2CN(c3nnc(C)s3)CC[C@@H]2OC)cc1 | -3.83% |
| Cn1cc(C(=O)NCc2cn3c(n2)CN(CC2CCCC2)CC3)cn1 | -2.17% |
| COCCN1CCCn2c(nc(CNC(=O)COC)cc2=O)C1 | 31.2% |
| Cc1cnn(CCNCc2csc(-c3ccsc3)n2)c1 | -69.15% |
| COCCN1CCN(CC(O)c2ccc(OC(F)(F)F)cc2)CC1 (stereo not drawn) | -24.2% |
| Cc1ccc(C(=O)NCCCn2cccn2)c(=O)[nH]1 | -1.98% |
| c1ncn(CC2CN(Cc3nc(C4CC4)no3)CCO2)n1 (stereo not drawn) | -7.31% |
| OC(CN1CCN(Cc2cccnc2)CC1)c1cccs1 (stereo not drawn) | 10.1% |
| CC(c1nc(C(C)(C)C)no1)N1CCN(Cc2ccc(C#N)cc2)CC1 (stereo not drawn) | -4.94% |
| CCN(C(=O)Cn1cc(NC(=O)C(C)(C)C)cn1)c1ccccc1 | 7.65% |
| CO[C@@H]1CO[C@@]2(CCCN(C(=O)N3CCCC3)C2)C1 | 33.1% |
| CNC(=O)N1CCOCC1c1c(C)nn(C)c1C (stereo not drawn) | 28.7% |

| Structure (SMILES) | INHIBITION |
| --- | --- |
| Cc1cc(C)c(C#N)c(NCCn2cnnc2C(C)C)n1 | 58.9% |
| CCn1ncc2c1CN(C(=O)c1cc(C)oc1C)CC2COC (stereo not drawn) | -12.1% |
| CC[C@H]1CN(C(=O)c2ccc(-n3cnnc3)nc2)CC[C@@]1(C)O | 53.8% |
| COc1ccc(C)cc1CCNS(=O)(=O)c1ccc2c(c1)CCC(=O)N2 | 56.3% |
| c1cnn(CC2CN(Cc3nc(C4CC4)no3)CCO2)c1 (stereo not drawn) | -12.2% |
| CN(C)S(=O)(=O)N1CCC(c2cccc(Cc3ccccc3Cl)n2)CC1 | 96% |
| CNC(=O)[C@@H]1C[C@@H](NC(=O)CCCc2cccs2)CN1C1CCOCC1 | 10.4% |
| COCCN1CCCC2(CCN(c3ccsc3)C2=O)C1 (stereo not drawn) | 39.2% |
| c1cnc(N2CCC(NCc3cnc(C4CCC4)s3)CC2)nc1 | -22% |
| N#Cc1cc2c(nc1SCc1cc(O)nc(O)n1)CCCC2 | 32.3% |
| Cc1noc([C@H]2C[C@H]3OCC[C@H]3N(Cc3cccs3)C2)n1 | 43.9% |
| COCCN1CCOCC12CCN(C(=O)c1ccoc1)CC2 | 21.8% |
| COCC(=O)NC[C@]12COC[C@H]1CN(Cc1ccc3c(c1)OCO3)C2 | 0.453% |
| CNC(=O)N1CCC(=Cc2ccccc2)CC1 | -27.4% |
| CC(C)COCCC(=O)Nc1cccnc1-n1cncn1 | 14.4% |
| CCc1noc(CNc2ccc(CC(=O)N3CCSCC3)cc2)n1 | 28.5% |
| Cc1cc(CN(C)C(=O)C2CC(c3cccc(F)c3)=NO2)no1 (stereo not drawn) | 7.24% |
| CC(C)c1cc(C(=O)NCCN2CCOCC2)nc(N2CCCC2)n1 | 51.6% |
| CN(Cc1cn2c(n1)CN(Cc1ccsc1)CC2)Cc1ccco1 | 31.1% |
| O=C([C@H]1CC[C@@H]2[C@@H](CCN2Cc2nccs2)O1)N1CCOCC1 | -1.12% |
| Cc1c(C(=O)N2CCC3(CCC(=O)N(CCN(C)C)C3)CC2)ccn1C | 34% |
| Cc1cc(C(=O)NC(C)CC(=O)c2ccco2)[nH]n1 (stereo not drawn) | 37.9% |

| Structure (SMILES) | INHIBITION |
| --- | --- |
| Cc1ccc(F)cc1NC(=O)c1[nH]ncc1Br | 11.7% |
| O=C(NC[C@]12COC[C@H]1CN(Cc1cccs1)C2)c1ccsc1 | 20.5% |
| COc1ccc(-n2cc3nc(N)[nH]cc-3c2=O)cc1 | 28.4% |
| CS(=O)(=O)c1cn[nH]c1C1CCCCN1C(=O)Cc1cccnc1 (stereo not drawn) | -5.71% |
| Cc1noc(C)c1CN1C[C@H](OCC2CC2)[C@H]2OCCC[C@H]21 | -1.64% |
| Cc1ncoc1C(=O)N1CCOC(CC2CCCCC2)C1 (stereo not drawn) | 24.7% |
| Cc1nc(C)c(C(=O)NCCNc2ncccc2C#N)s1 | 13.3% |
| Cc1ccoc1C(=O)N1CC[C@H]2[C@H](C[C@@H](CN3CCCC3)N2C)C1 | 47.4% |
| COC(=O)CN(C(=O)c1ccc(-n2ccnc2)cc1)C1CCCC1 | 0.566% |
| CC(=O)c1ccc(N2CCN(C(=O)NCc3cc[nH]n3)CC2)cc1 | 48.4% |
| Cc1nn(C)c(C)c1CC(=O)N1CCCC(n2ccnc2C)C1 (stereo not drawn) | 23.7% |
| CN(Cc1ccc2c(c1)OCO2)Cc1nc(-c2ccco2)no1 | 15% |
| c1cncc(OC[C@@H]2CCC[C@@]23CN(Cc2nccs2)CCO3)c1 | 66% |
| CNc1nc(C2CCCN2C(C)=O)nc2c1CN(C1CCCC1)CC2 (stereo not drawn) | 67.9% |
| N#Cc1cccnc1OC1CCN(C(=O)NCc2ccccc2)CC1 | 52.6% |
| Nc1c(N2CCCC2)ncnc1N1CCOCC1 | 7.53% |
| CC(C)c1nccn1-c1cncc(C2CCCN(C3CCCCC3)C2)n1 (stereo not drawn) | 44.1% |
| COc1ccccc1-c1ccnc2nc(N3CCCCC3)[nH]c(=O)c12 | 23.4% |
| CN1CCOC(C(=O)Nc2nc(-c3ccc4c(c3)CCC4)n[nH]2)C1 (stereo not drawn) | 32.4% |
| c1ccc(CCN2CCn3cc(Cn4cccn4)nc3C2)cc1 | 24.9% |
| Cc1cccc(CN2C(=O)CO[C@@H]3CN(CCO)C[C@H]32)c1 | -9.76% |
| CCCN1CCCC1Cn1nc(C)cc1C (stereo not drawn) | 34.35% |

| Structure (SMILES) | INHIBITION |
| --- | --- |
| Cc1cc2c(N)nc(=O)n(CC(=O)Nc3cccc(Cl)c3)c2s1 | 76.9% |
| CC(O)CCN(C)C(=O)Nc1ccc(Br)cc1 (stereo not drawn) | -12.1% |
| CC(C)SCc1cccc(NC(=O)NC(C)c2nc[nH]n2)c1 (stereo not drawn) | 5.33% |
| Cc1ccc(CNC(=O)NCc2nccn2C)c(OC(C)(C)C)c1 | 43.5% |
| COCc1cnc2n1CCN(Cc1cccnc1)C2C (stereo not drawn) | -0.182% |
| COC(=O)c1cccn1C1CCN(Cc2ccccc2)CC1 | 56.1% |
| CCn1c(CC2CCN(C(=O)C3CNCCO3)CC2)nn(C)c1=O (stereo not drawn) | 47.4% |
| COc1ccccc1CN1CCC2(CC1)CC(Oc1ccccn1)CO2 (stereo not drawn) | 14.2% |
| O=C(Nc1ccc(N2CCCC2)nc1)N1CCc2ccccc2C1 | 63.5% |
| Cc1cccc(CN2CCC(n3cc(CCO)nn3)CC2)c1C | 53.3% |
| c1cnc(N2CCCC(NCc3cccc4c3OCCO4)C2)nc1 (stereo not drawn) | 22.9% |
| CC(C(N)=O)N(C)CCCc1cc(-c2ccc(F)cc2)n(C)n1 (stereo not drawn) | -52.5% |
| NC(=O)c1ccc(OCC(=O)N2CCCC2c2ccc[nH]2)cc1 (stereo not drawn) | 28.2% |
| CCS(=O)(=O)N1CCC(OC)c2ccccc2N(CC(=O)NC)C(=O)C1 (stereo not drawn) | 43.4% |
| O=C(N1CCOCC1)[C@@]12CCO[C@@H]1CCN(C1CCOCC1)C2 | 38.5% |
| Cc1nn(C)c(Cl)c1CNCc1cccnc1N1CCCCC1 | -13% |
| COc1ccc(CCC(=O)N2CCNCC2C(=O)N2CCOCC2)cc1 (stereo not drawn) | 30.3% |
| CCOCCCNC(=O)C(NC(=O)Cc1cccs1)c1ccc(C)cc1 (stereo not drawn) | 54% |
| O=C(c1ccsc1)N1CCO[C@@H]2CN(Cc3ccccn3)CC[C@@H]2C1 | -31.3% |
| CC(C)CC(NC(=O)c1cccc(F)c1F)C(=O)Nc1cc[nH]n1 (stereo not drawn) | -36.4% |
| O=C(CN1CCC(c2ccnn2CCO)CC1)NC1CCCC1 | -11.4% |
| O=C(CN1CCC(c2ccnn2CCO)CC1)NCC1CCCCC1 | -17.6% |

| Structure (SMILES) | INHIBITION |
| --- | --- |
| CSCCC(Nc1nc(C)cc(C)n1)C(=O)NC1CC1 (stereo not drawn) | -15.4% |
| Cc1cc(CNC(=O)NCCCC(=O)N2CCc3ccccc32)no1 | 45.4% |
| Cc1cc(CNc2nccc(N)n2)c2[nH]c(C)c(C)c2c1 | 66.9% |
| O=C(NCc1cnc2n1CCN(CC1CCOCC1)C2)c1ccno1 | 50.3% |
| Cc1ccc(NC2CCN(C(=O)c3cccc4c3ccn4C)CC2)nn1 | 31.2% |
| O=C(NCc1ccon1)c1c(F)cc(Br)cc1F | -7.83% |
| COc1ncccc1C(=O)N1CC[C@H]2C[C@@H](c3ccncn3)O[C@@H]2C1 | -42.8% |
| COc1ccc(F)c(F)c1C(=O)N1C[C@@H](CN(C)CCO)[C@@H](CO)C1 | -1.38% |
| CC(C)CN1CCS(=O)(=O)[C@@H]2CCN(S(=O)(=O)c3ccccc3)CC[C@@H]21 | 8.85% |
| CC(C)(C)c1ncc(CNCC2CN(C3CC3)CCO2)s1 (stereo not drawn) | 37.7% |
| NC(=O)N1CCCN(C2CCCCc3ccccc32)CC1 (stereo not drawn) | 13.7% |
| CCc1nc(N2CCCC(CCCOC)C2)c2cnn(C)c2n1 (stereo not drawn) | 49.4% |
| CC(C)(C)Oc1ccc(NCC(=O)NCc2ccco2)cc1 | 16.1% |
| CC(C)C(=O)N1CCC2(CC1)COCCN2Cc1ccc(F)cc1 | 63.7% |
| Cc1cc(C)n2ncc(CN3CCC(Cn4cc(CO)nn4)CC3)c2n1 | 20.1% |
| CN(C)S(=O)(=O)N1C[C@H](Oc2cccnc2)[C@H]2OCCC[C@H]21 | 14.2% |
| CS(=O)(=O)c1cc(Cl)cnc1C1CCCN(C(=O)C2CCOCC2)C1 (stereo not drawn) | 30.65% |
| CN(C)c1cc(N(C)Cc2cc(C(C)(C)C)n[nH]2)ncn1 | -82.7% |
| COc1ccc(-c2nnc(SC(C)C(=O)NCC(C)C)[nH]2)c(OC)c1 (stereo not drawn) | 64% |
| Cc1ccnc(NC(=O)c2ccc(-n3ncc(C#N)c3N)cc2)c1 | 68.8% |
